{"source": "PubChem BioAssay AID1159580", "about": "(chemical genetic matrix, 2015)", "assay": "chemical genetic growth profiling, strain panel (AID 1159580);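 also: tested at 20 µM; growth read once vehicle control cultures reached saturation at 30 °C; 1 = growth at the plate median or of vehicle wells; lower values mean less growth of the strain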", "conditions": "growth OD", "note": "About 2,000 (36%) of roughly 5,500 compounds were called active. About 18% were inconclusive and are not listed. The list shows a part of the results. Unmarked numbers belong to inactive results. Rule as the data show it: active = normalized growth mostly below about 0.91 (no sharp cut-off); inconclusive = no clear call, values can overlap the other calls; inactive = mostly above about 0.92.", "data": [{"smiles": "COc1ccc2c(c1)OCC(Cc1ccc(OC)c(O)c1)C2=O", "note": "(stereo not drawn)", "values": [{"measurement": "normalized growth", "setting": "S. cerevisiae deletion strains, locus YJR043C, strain POL32, active compounds read low", "result": 0.998}, {"measurement": "normalized growth", "setting": "S. cerevisiae deletion strains, locus YJR066W, strain TOR1, active compounds read low", "result": 0.904}, {"measurement": "normalized growth", "setting": "S. cerevisiae deletion strains, locus YKL009W, strain mrt4, active compounds read low", "result": 0.94}, {"measurement": "normalized growth", "setting": "S. cerevisiae deletion strains, locus YKL068W, active compounds read low", "result": 0.97}, {"measurement": "normalized growth", "setting": "S. cerevisiae deletion strains, locus YKL085W, strain MDH1 (second series), active compounds read low", "result": 0.969}, {"measurement": "normalized growth", "setting": "S. cerevisiae deletion strains, locus YKL085W, strain MDH1, active compounds read low", "result": 0.969}, {"measurement": "normalized growth", "setting": "S. cerevisiae deletion strains, locus YKL160W, strain elf1, active compounds read low", "result": 0.925}, {"measurement": "normalized growth", "setting": "S. cerevisiae deletion strains, locus YKL190W, strain CNB1, active compounds read low", "result": 0.984}, {"measurement": "normalized growth", "setting": "S. cerevisiae deletion strains, locus YKR001C, strain vps1, active compounds read low", "result": 0.964}, {"measurement": "normalized growth", "setting": "S. cerevisiae deletion strains, locus YKR026C, strain gcn3, active compounds read low", "result": 0.966}, {"measurement": "normalized growth", "setting": "S. cerevisiae deletion strains, locus YKR091W, strain srl3, active compounds read low", "result": 0.962}, {"measurement": "normalized growth", "setting": "S. cerevisiae deletion strains, locus YLL001W, strain dnm1, active compounds read low", "result": 0.931}, {"measurement": "normalized growth", "setting": "S. cerevisiae deletion strains, locus YLL026W, active compounds read low", "result": 0.957}, {"measurement": "normalized growth", "setting": "S. cerevisiae deletion strains, locus YLL041C, strain sdh2, active compounds read low", "result": 0.955}, {"measurement": "normalized growth", "setting": "S. cerevisiae deletion strains, locus YLR027C, strain aat2, active compounds read low", "result": 0.933}, {"measurement": "normalized growth", "setting": "S. cerevisiae deletion strains, locus YLR039C, strain RIC1, active compounds read low", "result": 1.02}, {"measurement": "normalized growth", "setting": "S. cerevisiae deletion strains, locus YLR058C, strain SHM2, active compounds read low", "result": 0.958}, {"measurement": "normalized growth", "setting": "S. cerevisiae deletion strains, locus YLR102C, strain apc9, active compounds read low", "result": 0.955}, {"measurement": "normalized growth", "setting": "S. cerevisiae deletion strains, locus YLR113W, strain HOG1, active compounds read low", "result": 0.917}, {"measurement": "normalized growth", "setting": "S. cerevisiae deletion strains, locus YLR221C, strain rsa3, active compounds read low", "result": 0.923}, {"measurement": "normalized growth", "setting": "S. cerevisiae deletion strains, locus YLR258W, strain gsy2, active compounds read low", "result": "0.91 (active)"}, {"measurement": "normalized growth", "setting": "S. cerevisiae deletion strains, locus YLR262C, strain YPT6 (second series), active compounds read low", "result": 0.985}, {"measurement": "normalized growth", "setting": "S. cerevisiae deletion strains, locus YLR262C, strain YPT6, active compounds read low", "result": 0.986}, {"measurement": "normalized growth", "setting": "S. cerevisiae deletion strains, locus YLR268W, strain sec22, active compounds read low", "result": 0.976}, {"measurement": "normalized growth", "setting": "S. cerevisiae deletion strains, locus YLR320W, strain mms22, active compounds read low", "result": "0.835 (active)"}, {"measurement": "normalized growth", "setting": "S. cerevisiae deletion strains, locus YLR330W, strain CHS5, active compounds read low", "result": 0.952}, {"measurement": "normalized growth", "setting": "S. cerevisiae deletion strains, locus YLR342W, strain FKS1 (second series), active compounds read low", "result": 0.955}, {"measurement": "normalized growth", "setting": "S. cerevisiae deletion strains, locus YLR342W, strain FKS1, active compounds read low", "result": 0.922}, {"measurement": "normalized growth", "setting": "S. cerevisiae deletion strains, locus YLR357W, strain rsc2, active compounds read low", "result": 0.998}, {"measurement": "normalized growth", "setting": "S. cerevisiae deletion strains, locus YLR370C, strain arc18, active compounds read low", "result": 0.97}, {"measurement": "normalized growth", "setting": "S. cerevisiae deletion strains, locus YLR371W, strain rom2, active compounds read low", "result": 0.975}, {"measurement": "normalized growth", "setting": "S. cerevisiae deletion strains, locus YLR384C, strain iki3, active compounds read low", "result": 0.948}, {"measurement": "normalized growth", "setting": "S. cerevisiae deletion strains, locus YLR418C, strain cdc73, active compounds read low", "result": "0.81 (active)"}, {"measurement": "normalized growth", "setting": "S. cerevisiae deletion strains, locus YML016C, strain PPZ1, active compounds read low", "result": 0.967}, {"measurement": "normalized growth", "setting": "S. cerevisiae deletion strains, locus YML032C, strain rad52, active compounds read low", "result": 0.949}, {"measurement": "normalized growth", "setting": "S. cerevisiae deletion strains, locus YML120C, strain ndi1, active compounds read low", "result": 0.938}, {"measurement": "normalized growth", "setting": "S. cerevisiae deletion strains, locus YML124C, strain tub3, active compounds read low", "result": 0.954}, {"measurement": "normalized growth", "setting": "S. cerevisiae deletion strains, locus YMR058W, strain fet3, active compounds read low", "result": 0.948}, {"measurement": "normalized growth", "setting": "S. cerevisiae deletion strains, locus YMR078C, strain ctf18, active compounds read low", "result": 0.95}, {"measurement": "normalized growth", "setting": "S. cerevisiae deletion strains, locus YMR125W, strain sto1, active compounds read low", "result": 1.01}, {"measurement": "normalized growth", "setting": "S. cerevisiae deletion strains, locus YMR129W, active compounds read low", "result": 0.948}, {"measurement": "normalized growth", "setting": "S. cerevisiae deletion strains, locus YMR205C, strain PFK2, active compounds read low", "result": "0.833 (active)"}, {"measurement": "normalized growth", "setting": "S. cerevisiae deletion strains, locus YMR223W, strain ubp8, active compounds read low", "result": 0.933}, {"measurement": "normalized growth", "setting": "S. cerevisiae deletion strains, locus YMR231W, strain pep5, active compounds read low", "result": 0.967}, {"measurement": "normalized growth", "setting": "S. cerevisiae deletion strains, locus YMR307W, strain GAS1, active compounds read low", "result": 0.97}, {"measurement": "normalized growth", "setting": "S. cerevisiae deletion strains, locus YNL067W, strain RPL9B, active compounds read low", "result": 0.944}, {"measurement": "normalized growth", "setting": "S. cerevisiae deletion strains, locus YNL071W, strain lat1, active compounds read low", "result": "0.681 (active)"}, {"measurement": "normalized growth", "setting": "S. cerevisiae deletion strains, locus YNL183C, strain NPR1, active compounds read low", "result": 0.933}, {"measurement": "normalized growth", "setting": "S. cerevisiae deletion strains, locus YNL209W, strain ssb2, active compounds read low", "result": 0.978}, {"measurement": "normalized growth", "setting": "S. cerevisiae deletion strains, locus YNL233W, strain BNI4, active compounds read low", "result": 0.905}, {"measurement": "normalized growth", "setting": "S. cerevisiae deletion strains, locus YNL248C, strain rpa49, active compounds read low", "result": 0.919}, {"measurement": "normalized growth", "setting": "S. cerevisiae deletion strains, locus YNL250W, strain rad50, active compounds read low", "result": 0.94}, {"measurement": "normalized growth", "setting": "S. cerevisiae deletion strains, locus YNL271C, strain bni1, active compounds read low", "result": 0.952}, {"measurement": "normalized growth", "setting": "S. cerevisiae deletion strains, locus YNL298W, strain CLA4, active compounds read low", "result": 0.959}, {"measurement": "normalized growth", "setting": "S. cerevisiae deletion strains, locus YNL307C, strain MCK1, active compounds read low", "result": "0.824 (active)"}, {"measurement": "normalized growth", "setting": "S. cerevisiae deletion strains, locus YNL322C, strain KRE1 (second series), active compounds read low", "result": 0.949}, {"measurement": "normalized growth", "setting": "S. cerevisiae deletion strains, locus YNR049C, strain mso1, active compounds read low", "result": 0.967}, {"measurement": "normalized growth", "setting": "S. cerevisiae deletion strains, locus YNR052C, strain pop2, active compounds read low", "result": 0.937}, {"measurement": "normalized growth", "setting": "S. cerevisiae deletion strains, locus YOL012C, strain htz1", "result": 1.16}, {"measurement": "normalized growth", "setting": "S. cerevisiae deletion strains, locus YOL147C, strain pex11, active compounds read low", "result": 0.964}, {"measurement": "normalized growth", "setting": "S. cerevisiae deletion strains, locus YOR001W, strain rrp6, active compounds read low", "result": 0.898}, {"measurement": "normalized growth", "setting": "S. cerevisiae deletion strains, locus YOR061W, strain CKA2, active compounds read low", "result": 0.963}, {"measurement": "normalized growth", "setting": "S. cerevisiae deletion strains, locus YOR069W, strain VPS5, active compounds read low", "result": 0.96}, {"measurement": "normalized growth", "setting": "S. cerevisiae deletion strains, locus YOR070C, strain gyp1, active compounds read low", "result": 0.968}, {"measurement": "normalized growth", "setting": "S. cerevisiae deletion strains, locus YOR080W, strain dia2, active compounds read low", "result": 0.979}, {"measurement": "normalized growth", "setting": "S. cerevisiae deletion strains, locus YOR083W, strain WHI5, active compounds read low", "result": 0.911}, {"measurement": "normalized growth", "setting": "S. cerevisiae deletion strains, locus YOR106W, strain vam3, active compounds read low", "result": 0.886}, {"measurement": "normalized growth", "setting": "S. cerevisiae deletion strains, locus YOR136W, strain idh2, active compounds read low", "result": 0.962}, {"measurement": "normalized growth", "setting": "S. cerevisiae deletion strains, locus YOR144C, strain elg1, active compounds read low", "result": 0.95}, {"measurement": "normalized growth", "setting": "S. cerevisiae deletion strains, locus YOR184W, strain ser1, active compounds read low", "result": 0.906}, {"measurement": "normalized growth", "setting": "S. cerevisiae deletion strains, locus YOR231W, strain MKK1, active compounds read low", "result": 0.998}, {"measurement": "normalized growth", "setting": "S. cerevisiae deletion strains, locus YOR265W, strain rbl2, active compounds read low", "result": 0.962}, {"measurement": "normalized growth", "setting": "S. cerevisiae deletion strains, locus YOR270C, strain vph1, active compounds read low", "result": 0.823}, {"measurement": "normalized growth", "setting": "S. cerevisiae deletion strains, locus YOR290C, strain snf2, active compounds read low", "result": 0.897}, {"measurement": "normalized growth", "setting": "S. cerevisiae deletion strains, locus YOR316C, strain cot1, active compounds read low", "result": 0.959}, {"measurement": "normalized growth", "setting": "S. cerevisiae deletion strains, locus YPL051W, strain arl3, active compounds read low", "result": 0.939}, {"measurement": "normalized growth", "setting": "S. cerevisiae deletion strains, locus YPL055C, strain LGE1, active compounds read low", "result": 0.96}, {"measurement": "normalized growth", "setting": "S. cerevisiae deletion strains, locus YPL078C, strain atp4, active compounds read low", "result": 0.914}, {"measurement": "normalized growth", "setting": "S. cerevisiae deletion strains, locus YPL106C, strain sse1, active compounds read low", "result": 0.972}, {"measurement": "normalized growth", "setting": "S. cerevisiae deletion strains, locus YPL240C, strain hsp82, active compounds read low", "result": 0.946}, {"measurement": "normalized growth", "setting": "S. cerevisiae deletion strains, locus YPL241C, strain CIN2, active compounds read low", "result": 0.973}, {"measurement": "normalized growth", "setting": "S. cerevisiae deletion strains, locus YPL256C, strain CLN2, active compounds read low", "result": 1.01}, {"measurement": "normalized growth", "setting": "S. cerevisiae deletion strains, locus YPR119W, strain clb2, active compounds read low", "result": 0.95}, {"measurement": "normalized growth", "setting": "S. cerevisiae deletion strains, locus YPR141C, strain kar3, active compounds read low", "result": 0.971}, {"measurement": "normalized growth", "setting": "S. cerevisiae deletion strains, locus YPR163C, strain tif3, active compounds read low", "result": "0.842 (active)"}, {"measurement": "normalized growth", "setting": "S. cerevisiae deletion strains, locus YPR167C, strain met16, active compounds read low", "result": "0.89 (active)"}, {"measurement": "normalized growth", "setting": "S. cerevisiae deletion strains, strain wtn01, active compounds read low", "result": 0.95}, {"measurement": "normalized growth", "setting": "S. cerevisiae strains, strain wild type, active compounds read low", "result": 0.973}]}]}
